# Results as given in PubChem BioAssay (EPA / NIEHS).
# Values joined by “and” are separate entries in the source; they are usually repeats but may differ in a detail not shown here. Equal entries are not always repeated. Records with an inconclusive call do not appear. More than one record can exist for a structure, and the calls need not agree. Active and inactive are the calls of the source. Rule for the calls, unless noted: active = hit-call score of the fitted dose curve at least 0.9, where 1 is the maximum; inactive = score below 0.9.
# Tests used:
# [1] = molecular target: human RAR-related Orphan Receptor beta (RORb), RORB (gene 6096) (UniProt Q92753); assay: ATG_RORb_TRANS: Attagene TRANS-FACTORIAL HepG2 Assay for human RAR-related Orphan Receptor beta (RORb) (AID 2283010; active = hit-call score of the fitted dose curve at least 0.9, where 1 is the maximum)
# Chain of human RAR-related Orphan Receptor beta (RORb), RORB (gene 6096) (Q92753 whole entry, looked up, the tested form may be a part): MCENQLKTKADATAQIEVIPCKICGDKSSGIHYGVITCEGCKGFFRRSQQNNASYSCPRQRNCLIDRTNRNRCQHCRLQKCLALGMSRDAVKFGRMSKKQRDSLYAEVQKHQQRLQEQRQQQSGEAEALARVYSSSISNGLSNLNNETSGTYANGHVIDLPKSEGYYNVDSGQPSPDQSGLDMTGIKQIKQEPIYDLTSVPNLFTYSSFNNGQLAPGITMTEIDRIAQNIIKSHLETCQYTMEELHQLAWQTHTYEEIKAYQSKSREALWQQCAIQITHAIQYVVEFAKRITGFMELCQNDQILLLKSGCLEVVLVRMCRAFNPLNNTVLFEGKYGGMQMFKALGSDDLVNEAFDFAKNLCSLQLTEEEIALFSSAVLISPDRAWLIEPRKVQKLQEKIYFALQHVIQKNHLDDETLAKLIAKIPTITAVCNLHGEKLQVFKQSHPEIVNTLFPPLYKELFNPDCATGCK
# Method in brief: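 HepG2 cells were transiently transfected with multiplexed GAL4-UAS reporter units expressing chimeric nuclear receptor–GAL4 proteins, then dosed for 24 h. Reporter mRNA was quantified by RT-PCR with fluorescent labelling and capillary electrophoresis; gain of signal was fitted relative to DMSO.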
# [2] = molecular target: human Retinoid X Receptor beta (RXRb), RXRB (gene 6257) (UniProt P28702); assay: ATG_RXRb_TRANS: Attagene TRANS-FACTORIAL HepG2 Assay for human Retinoid X Receptor beta (RXRb) (AID 2283013; active = hit-call score of the fitted dose curve at least 0.9, where 1 is the maximum)
# Chain of human Retinoid X Receptor beta (RXRb), RXRB (gene 6257) (P28702 whole entry, looked up, the tested form may be a part): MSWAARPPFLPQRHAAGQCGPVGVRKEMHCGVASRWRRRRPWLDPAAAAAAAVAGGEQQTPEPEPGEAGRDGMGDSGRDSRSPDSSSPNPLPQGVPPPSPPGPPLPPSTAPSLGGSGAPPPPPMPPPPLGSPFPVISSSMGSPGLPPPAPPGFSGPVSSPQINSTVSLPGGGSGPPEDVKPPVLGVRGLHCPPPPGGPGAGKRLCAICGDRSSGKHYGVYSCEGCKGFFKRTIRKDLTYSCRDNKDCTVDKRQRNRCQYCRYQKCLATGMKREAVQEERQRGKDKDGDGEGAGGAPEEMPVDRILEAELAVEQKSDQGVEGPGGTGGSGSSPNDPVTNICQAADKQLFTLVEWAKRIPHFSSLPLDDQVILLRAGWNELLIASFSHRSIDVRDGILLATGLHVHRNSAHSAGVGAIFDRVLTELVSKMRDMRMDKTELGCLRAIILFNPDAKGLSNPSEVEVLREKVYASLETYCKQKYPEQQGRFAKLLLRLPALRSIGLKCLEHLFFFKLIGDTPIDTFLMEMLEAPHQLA
# Method in brief: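 HepG2 cells transiently transfected with multiplexed reporter units driven by GAL4-UAS and exogenous chimeric NR-Gal4 proteins; treated 24 h. Reporter mRNA measured by RT-PCR, 6-FAM labelling and capillary electrophoresis; gain-of-signal fitted versus DMSO baseline.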
# [3] = molecular target: human Thyroid Receptor alpha (THRa1), THRA (gene 7067) (UniProt P10827); assay: ATG_THRa1_TRANS: Attagene TRANS-FACTORIAL HepG2 Assay for human Thyroid Receptor alpha (THRa1) (AID 2283014; active = hit-call score of the fitted dose curve at least 0.9, where 1 is the maximum)
# Chain of human Thyroid Receptor alpha (THRa1), THRA (gene 7067) (P10827 whole entry, looked up, the tested form may be a part): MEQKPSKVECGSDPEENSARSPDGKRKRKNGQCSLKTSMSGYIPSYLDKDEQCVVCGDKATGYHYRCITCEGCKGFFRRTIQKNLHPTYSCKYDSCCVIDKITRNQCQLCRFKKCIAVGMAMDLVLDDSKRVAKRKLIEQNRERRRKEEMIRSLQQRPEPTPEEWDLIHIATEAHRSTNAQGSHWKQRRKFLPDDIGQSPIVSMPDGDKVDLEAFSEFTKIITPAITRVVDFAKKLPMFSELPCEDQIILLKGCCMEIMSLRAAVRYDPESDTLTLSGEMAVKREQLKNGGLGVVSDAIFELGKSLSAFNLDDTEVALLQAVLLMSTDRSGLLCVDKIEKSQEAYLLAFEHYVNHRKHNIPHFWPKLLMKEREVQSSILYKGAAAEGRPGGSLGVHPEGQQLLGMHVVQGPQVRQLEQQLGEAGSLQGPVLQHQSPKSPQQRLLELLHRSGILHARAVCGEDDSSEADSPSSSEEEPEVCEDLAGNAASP
# Method in brief: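 HepG2 cells transiently transfected with chimeric NR-Gal4 and GAL4-UAS reporter units, dosed 24 h. Reporter mRNA quantified by RT-PCR, fluorescent labeling, HpaI digestion and capillary electrophoresis; gain-of-signal fit versus DMSO.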
# [4] = read-out: E-selectin (Homo sapiens) (UniProt P16581); assay: BSK_3C_Eselectin: BioMAP Diversity Plus: 3C Assay for Eselectin Biomarker Activity (AID 2283015); details: primary human endothelial cells (HUVEC); actives raise or lower the signal;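 for outcome: cell surface E-selectin protein quantified by ELISA 24 h after dosing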
# Method in brief: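 Primary human umbilical vein endothelial cells (3C system), read 24 h after compound addition; E-selectin measured by ELISA. Bidirectional curve fitting against DMSO baseline; cytotoxicity by parallel SRB total-protein staining.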
# [5] = read-out: Interleukin-1 alpha (IL1a), IL1A (gene 3552); assay: BSK_BE3C_IL1a: BioMAP Diversity Plus: BE3C Assay for Interleukin-1 alpha (IL1a) Biomarker Activity (AID 2283016); details: primary human bronchial epithelial cells; actives raise or lower the signal
# Method in brief: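 Human primary bronchial epithelial cells (BE3C system) were dosed with compound and IL-1a measured by ELISA 24 h later. Activity was fitted bidirectionally against DMSO baseline; cytotoxicity was tracked in parallel cultures by SRB total-protein staining.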
# [6] = read-out: Monocyte Chemoattractant Protein-1 (MCP1), CCL2 (gene 6347); assay: BSK_3C_MCP1: BioMAP Diversity Plus: 3C Assay for Monocyte Chemoattractant Protein-1 (MCP1) Biomarker Activity (AID 2283017); details: primary human endothelial cells (HUVEC); actives raise or lower the signal
# Method in brief: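 Human umbilical vein endothelial cells (3C system) exposed to chemicals for 24 h; MCP-1 quantified by ELISA against the DMSO baseline with bidirectional fitting, and parallel SRB staining used to assess cytotoxicity.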
# [7] = read-out: Monocyte Chemoattractant Protein-1 (MCP1), CCL2 (gene 6347); assay: BSK_4H_MCP1: BioMAP Diversity Plus: 4H Assay for Monocyte Chemoattractant Protein-1 (MCP1) Biomarker Activity (AID 2283018); details: primary human endothelial cells (HUVEC); actives raise or lower the signal
# Method in brief: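 Human umbilical vein endothelial cells (4H system) dosed with chemical; MCP-1 measured by ELISA 24 h after dosing. Bidirectional curve fitting against DMSO negative control as baseline; parallel SRB total-protein staining tracks overt cytotoxicity.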
# [8] = read-out: Interleukin-8 (IL8), CXCL8 (gene 3576); assay: BSK_3C_IL8: BioMAP Diversity Plus: 3C Assay for Interleukin-8 (IL8) Biomarker Activity (AID 2283020); details: primary human endothelial cells (HUVEC); actives raise or lower the signal
# Method in brief: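 Primary human umbilical vein endothelial cells (3C system) were exposed to test chemical for 24 h, then IL-8 was quantified by ELISA. Responses were fitted bidirectionally against DMSO vehicle as baseline.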
# [9] = read-out: Monokine induced gamma interferon (MIG), CXCL9 (gene 4283); assay: BSK_3C_MIG: BioMAP Diversity Plus: 3C Assay for Monokine induced gamma interferon (MIG) Biomarker Activity (AID 2283021); details: primary human endothelial cells (HUVEC); actives raise or lower the signal;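 for AC50: MIG protein level measured by immunoassay in the treated endothelial cultures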
# Method in brief: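 Primary human umbilical vein endothelial cells in the 3C system were exposed to chemical for 24 h, after which MIG was quantified by ELISA. Activity was fitted bidirectionally against DMSO as negative control and baseline.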
# [10] = BSK_3C_SRB: Viability Assessment in the BioMAP Diversity Plus: 3C Assay (AID 2283023); details: primary human endothelial cells (HUVEC);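 note: fitted both ways against DMSO so a hit may be signal rise or drop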
# Method in brief: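 Human umbilical vein endothelial cells in the 3C system, treated 24 h. Total protein measured by 0.1% sulforhodamine B staining after 10% TCA fixation, read at 560 nm; bidirectional fit versus DMSO.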
# [11] = read-out: Matrix Metallopeptidase 1 (MMP1), MMP1 (gene 4312); assay: BSK_BE3C_MMP1: BioMAP Diversity Plus: BE3C Assay for Matrix Metallopeptidase 1 (MMP1) Biomarker Activity (AID 2283024); details: primary human bronchial epithelial cells; actives raise or lower the signal
# Method in brief: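 Primary human bronchial epithelial cells were dosed with test chemicals, and MMP1 levels were measured by ELISA 24 h later. Data were fitted bidirectionally against DMSO as the negative control and activity baseline.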
# [12] = read-out: Pselectin, SELP (gene 6403); assay: BSK_4H_Pselectin: BioMAP Diversity Plus: 4H Assay for Pselectin Biomarker Activity (AID 2283026); details: primary human endothelial cells (HUVEC); actives raise or lower the signal
# Method in brief: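 Primary human umbilical vein endothelial cells were exposed to test chemical for 24 h, then cell-surface P-selectin was quantified by ELISA. Activity was fitted bidirectionally against DMSO as negative control and baseline.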
# [13] = BSK_4H_SRB: Viability Assessment in the BioMAP Diversity Plus: 4H Assay (AID 2283027); details: primary human endothelial cells (HUVEC);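 note: cells exposed to compound for 24 h before staining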;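 for AC50: curves fitted both ways versus DMSO so AC50 may be loss or gain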
# Method in brief: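 Absorbance at 560 nm of SRB-stained total protein served as the viability read-out in confluent primary human umbilical vein endothelium 24 h after chemical treatment. Curves were fitted bidirectionally against DMSO as negative control.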
# [14] = BSK_BE3C_SRB: Viability Assessment in the BioMAP Diversity Plus: BE3C Assay (AID 2283028); details: primary human bronchial epithelial cells;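 for AC50: fitted both ways so AC50 may mark signal gain or loss versus DMSO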
# Method in brief: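 Human bronchial epithelial primary cells in confluent culture, 24 h after chemical dosing; total protein by 0.1% SRB staining after 10% TCA fixation, read at 560 nm. Bidirectional fitting versus DMSO baseline.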
# [15] = read-out: Thrombomodulin, THBD (gene 7056); assay: BSK_3C_Thrombomodulin: BioMAP Diversity Plus: 3C Assay for Thrombomodulin Biomarker Activity (AID 2283029); details: primary human endothelial cells (HUVEC); actives raise or lower the signal
# Method in brief: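 Primary human umbilical vein endothelial cells (3C system) were exposed to chemical for 24 h, then thrombomodulin levels were measured by ELISA. Activity was fitted bidirectionally against the DMSO negative control as baseline.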
# [16] = molecular target: human RAR-related Orphan Receptor gamma (RORg), RORC (gene 6097) (UniProt P51449); assay: ATG_RORg_TRANS: Attagene TRANS-FACTORIAL HepG2 Assay for human RAR-related Orphan Receptor gamma (RORg) (AID 2283011; active = hit-call score of the fitted dose curve at least 0.9, where 1 is the maximum)
# Chain of human RAR-related Orphan Receptor gamma (RORg), RORC (gene 6097) (P51449 whole entry, looked up, the tested form may be a part): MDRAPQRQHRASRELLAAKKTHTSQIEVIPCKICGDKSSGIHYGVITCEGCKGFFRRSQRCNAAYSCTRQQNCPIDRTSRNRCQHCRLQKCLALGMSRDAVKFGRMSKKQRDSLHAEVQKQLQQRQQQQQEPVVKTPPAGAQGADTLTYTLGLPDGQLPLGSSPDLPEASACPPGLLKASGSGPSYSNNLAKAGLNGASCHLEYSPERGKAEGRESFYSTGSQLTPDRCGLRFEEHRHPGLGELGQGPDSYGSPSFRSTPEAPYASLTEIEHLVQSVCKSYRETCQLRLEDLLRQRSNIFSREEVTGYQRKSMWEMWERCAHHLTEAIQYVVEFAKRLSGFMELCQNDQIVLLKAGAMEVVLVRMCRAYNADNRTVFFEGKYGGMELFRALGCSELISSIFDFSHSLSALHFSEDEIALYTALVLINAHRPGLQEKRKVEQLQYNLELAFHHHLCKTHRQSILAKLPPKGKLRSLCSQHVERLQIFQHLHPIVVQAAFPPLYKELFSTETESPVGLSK
# Method in brief: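 HepG2 cells transiently transfected with GAL4-UAS reporter units and chimeric RORg-Gal4 construct; after 24 h chemical exposure, reporter mRNA measured by RT-PCR with fluorescent capillary electrophoresis, gain of signal fitted against DMSO.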
# [17] = molecular target: Retinoic acid receptor RXR-alpha (Homo sapiens) (UniProt P19793); assay: ATG_RXRa_TRANS: Attagene TRANS-FACTORIAL HepG2 Assay for human Retinoid X Receptor alpha (RXRa) (AID 2283012; active = hit-call score of the fitted dose curve at least 0.9, where 1 is the maximum)
# Chain of Retinoic acid receptor RXR-alpha (Homo sapiens) (P19793 whole entry, looked up, the tested form may be a part): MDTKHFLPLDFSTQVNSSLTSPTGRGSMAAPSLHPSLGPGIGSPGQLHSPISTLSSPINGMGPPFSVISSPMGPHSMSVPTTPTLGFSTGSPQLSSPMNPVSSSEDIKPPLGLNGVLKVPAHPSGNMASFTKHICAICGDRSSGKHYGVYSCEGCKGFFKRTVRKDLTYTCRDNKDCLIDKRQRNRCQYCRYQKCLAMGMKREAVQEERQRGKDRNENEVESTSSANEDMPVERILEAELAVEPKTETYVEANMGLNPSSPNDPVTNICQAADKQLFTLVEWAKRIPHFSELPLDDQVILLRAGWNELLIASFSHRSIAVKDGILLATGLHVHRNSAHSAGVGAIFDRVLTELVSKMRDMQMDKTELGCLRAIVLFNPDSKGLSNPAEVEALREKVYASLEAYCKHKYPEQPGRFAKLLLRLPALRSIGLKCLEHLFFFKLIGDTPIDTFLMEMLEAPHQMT
# Method in brief: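 HepG2 cells transiently transfected with multiplexed GAL4-UAS reporter units and chimeric NR-GAL4 fusions, dosed 24 h. Reporter mRNA measured by RT-PCR, FAM labelling, HpaI digestion and capillary electrophoresis; gain-of-signal fitted relative to DMSO baseline.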
# [18] = read-out: Human Leukocyte Antigen - DR isotype (HLADR), HLA-DRA (gene 3122); assay: BSK_3C_HLADR: BioMAP Diversity Plus: 3C Assay for Human Leukocyte Antigen - DR isotype (HLADR) Biomarker Activity (AID 2283019); details: primary human endothelial cells (HUVEC); actives raise or lower the signal;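 for outcome: ELISA of cell-surface HLA-DR on HUVEC 24 h after dosing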
# Method in brief: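 HUVEC monoculture, HLA-DR measured by ELISA 24 h after chemical dosing. Fitted bidirectionally against DMSO baseline; parallel SRB staining assessed cytotoxicity, with 3C proliferation read by SRB at 48 h.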
# [19] = molecular target: human Vitamin D Receptor (VDR), VDR (gene 7421) (UniProt P11473); assay: ATG_VDR_TRANS: Attagene TRANS-FACTORIAL HepG2 Assay for human Vitamin D Receptor (VDR) (AID 2283022; active = hit-call score of the fitted dose curve at least 0.9, where 1 is the maximum)
# Chain of human Vitamin D Receptor (VDR), VDR (gene 7421) (P11473 whole entry, looked up, the tested form may be a part): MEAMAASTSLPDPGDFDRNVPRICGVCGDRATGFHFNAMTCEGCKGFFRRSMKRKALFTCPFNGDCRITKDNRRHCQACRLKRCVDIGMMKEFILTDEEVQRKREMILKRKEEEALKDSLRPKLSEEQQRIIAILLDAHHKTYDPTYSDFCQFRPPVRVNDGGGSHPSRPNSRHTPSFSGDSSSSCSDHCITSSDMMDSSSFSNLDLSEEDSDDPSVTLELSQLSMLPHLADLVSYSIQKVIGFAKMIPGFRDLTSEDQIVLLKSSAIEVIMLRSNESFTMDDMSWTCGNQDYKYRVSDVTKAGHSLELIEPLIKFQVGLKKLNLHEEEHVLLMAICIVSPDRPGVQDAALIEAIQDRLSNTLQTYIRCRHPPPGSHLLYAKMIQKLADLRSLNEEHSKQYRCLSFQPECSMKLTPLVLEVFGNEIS
# Method in brief: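 HepG2 cells were transiently transfected with GAL4-UAS reporter units and a chimeric VDR-Gal4 construct, then dosed for 24 hours. Reporter mRNA was quantified by RT-PCR, fluorescent labeling, HpaI digestion and capillary electrophoresis; gain of signal analysed vs DMSO.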
# [20] = BSK_3C_Vis: BioMAP Diversity Plus: 3C Assay for Morphology Visualization (AID 2283025); details: primary human endothelial cells (HUVEC);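 note: fitted both ways so gain or loss versus DMSO counts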
# Method in brief: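 Human umbilical vein endothelial cells in the 3C system were imaged by light microscopy 24 h after chemical dosing to record cell morphology. Activity was fitted bidirectionally against DMSO as negative control and baseline; the endpoint serves as a background control.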
# Chain of E-selectin (Homo sapiens) (P16581 whole entry, looked up): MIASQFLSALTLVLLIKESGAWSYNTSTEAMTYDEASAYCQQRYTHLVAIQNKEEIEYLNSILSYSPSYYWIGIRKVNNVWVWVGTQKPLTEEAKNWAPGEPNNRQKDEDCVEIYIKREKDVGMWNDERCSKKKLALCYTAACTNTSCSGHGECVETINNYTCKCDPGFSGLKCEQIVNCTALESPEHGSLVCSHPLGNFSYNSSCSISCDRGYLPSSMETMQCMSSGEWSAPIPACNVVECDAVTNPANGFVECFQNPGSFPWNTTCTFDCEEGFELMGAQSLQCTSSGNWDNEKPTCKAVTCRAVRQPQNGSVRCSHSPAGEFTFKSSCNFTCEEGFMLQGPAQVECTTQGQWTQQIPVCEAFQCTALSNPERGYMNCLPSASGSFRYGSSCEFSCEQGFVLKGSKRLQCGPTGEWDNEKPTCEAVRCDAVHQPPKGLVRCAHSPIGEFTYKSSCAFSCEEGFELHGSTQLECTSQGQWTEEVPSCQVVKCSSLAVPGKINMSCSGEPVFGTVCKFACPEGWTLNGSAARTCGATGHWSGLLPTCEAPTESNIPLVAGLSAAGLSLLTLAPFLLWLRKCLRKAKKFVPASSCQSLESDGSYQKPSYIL
smiles,measurement,setting,value
O=C(O)C(F)(F)C(F)(F)C(F)(F)C(F)(F)C(F)(F)C(F)(F)C(F)(F)C(F)(F)C(F)(F)C(F)F,outcome,[1],inactive
same,AC50,[2],66 µM (active)
same,outcome,[3],inactive
same,outcome,[4],inactive
same,AC50,[5],17.8 µM (active) and 14.6 µM (active)
same,AC50,[6],47.1 µM (active)
same,outcome,[6],inactive
same,AC50,[7],30 µM (active)
same,outcome,[7],inactive
same,outcome,[8],inactive
same,outcome,[9],inactive
same,AC50,[10],47.3 µM (active) and 49.5 µM (active)
same,outcome,[11],inactive
same,outcome,[12],inactive
same,AC50,[13],48.6 µM (active) and 45.8 µM (active)
same,AC50,[14],21 µM (active) and 20.7 µM (active)
same,AC50,[15],49.3 µM (active) and 46.1 µM (active)
O=C(O)C=C(C(F)(F)F)C(F)(F)F,outcome,[16],inactive
same,outcome,[17],inactive
same,outcome,[2],inactive
same,outcome,[3],inactive
same,AC50,[4],15.3 µM (active) and 5.95 µM (active)
same,outcome,[5],inactive
same,outcome,[6],inactive
same,outcome,[7],inactive
same,AC50,[18],30 µM (active) and 47.7 µM (active)
same,outcome,[9],inactive
same,outcome,[19],inactive
same,outcome,[10],inactive
same,outcome,[11],inactive
same,AC50,[12],22.4 µM (active) and 21.1 µM (active)
same,outcome,[13],inactive
same,outcome,[14],inactive
same,outcome,[15],inactive
Cc1cccc(N(C)C)c1,outcome,[1],inactive
same,outcome,[3],inactive
CCc1ccc(C(c2ccc(CC)cc2)C(Cl)Cl)cc1,outcome,[17],inactive
same,outcome,[2],inactive
same,outcome,[3],inactive
same,outcome,[4],inactive
same,outcome,[5],inactive
same,AC50,[6],12.9 µM (active)
same,AC50,[7],10.7 µM (active)
same,AC50,[18],11.8 µM (active)
same,AC50,[8],11.6 µM (active)
same,outcome,[9],inactive
same,outcome,[19],inactive
same,AC50,[10],12.5 µM (active)
same,AC50,[11],7.64 µM (active)
same,AC50,[20],13 µM (active)
same,outcome,[12],inactive
same,AC50,[13],15 µM (active)
same,outcome,[14],inactive
same,outcome,[15],inactive
CC(=O)Nc1ccc(N=Nc2cc(C)ccc2O)cc1,outcome,[1],inactive
same,outcome,[2],inactive
same,AC50,[3],47.6 µM (active)
same,AC50,[4],463 nM (active)
same,outcome,[5],inactive
same,outcome,[6],inactive
same,outcome,[7],inactive
same,outcome,[8],inactive
same,outcome,[9],inactive
same,outcome,[19],inactive
same,outcome,[10],inactive
same,AC50,[11],24.7 µM (active)
same,AC50,[20],39.6 µM (active)
same,AC50,[12],15.2 µM (active)
same,outcome,[13],inactive
same,outcome,[14],inactive
same,AC50,[15],7.5 µM (active)
OCCCC(F)(F)C(F)(F)C(F)(F)C(F)(F)C(F)(F)C(F)(F)C(F)(F)F,AC50,[17],42.3 µM (active)
same,outcome,[17],inactive
same,AC50,[2],6.49 µM (active) and 7.94 µM (active)
same,AC50,[4],23.3 µM (active) and 48.9 µM (active)
same,AC50,[5],44.1 µM (active) and 47.9 µM (active)
same,AC50,[6],30.8 µM (active) and 44.4 µM (active)
same,AC50,[7],45.7 µM (active) and 45.1 µM (active)
same,AC50,[18],44.1 µM (active) and 36.1 µM (active)
same,AC50,[9],49.2 µM (active) and 43.7 µM (active)
same,outcome,[19],inactive
same,AC50,[10],32.6 µM (active) and 45.2 µM (active)
same,AC50,[11],49.7 µM (active) and 48.3 µM (active)
same,AC50,[12],41.8 µM (active)
same,outcome,[12],inactive
same,AC50,[13],49.4 µM (active) and 48.3 µM (active)
same,AC50,[14],49.1 µM (active) and 52.5 µM (active)
same,outcome,[15],inactive
FC(F)(F)C(F)(F)CNCC(F)(F)C(F)(F)F,outcome,[17],inactive
same,outcome,[2],inactive
same,outcome,[3],inactive
same,outcome,[4],inactive
same,outcome,[5],inactive
same,outcome,[6],inactive
same,outcome,[7],inactive
same,outcome,[18],inactive
same,outcome,[9],inactive
same,outcome,[19],inactive
same,outcome,[10],inactive
same,outcome,[11],inactive
same,outcome,[12],inactive
same,outcome,[13],inactive
same,outcome,[14],inactive
same,outcome,[15],inactive
